Results from PubChem BioAssay (Tox21).
Values joined by “and” are separate entries in the source; they are usually repeats but may differ in a detail not shown here. Equal entries are not always repeated. Results filed as inconclusive are left out. Entries that show only a call come without a potency. Some structures have more than one record in an assay (separate samples or runs), and their calls can disagree. Active and inactive are the calls of the source. Unless noted, calls come from the whole dose curve; as a rule, active = well fitted curve in the direction sought with a large enough effect in the repeat runs; inconclusive = weak or mixed curves; inactive = no such curve, though single readings can be large; an effect the other way counts as inactive or inconclusive.

Tests used:
[1] = target: Thyrotropin receptor (Homo sapiens) (UniProt P16473); assay: qHTS assay to identify small molecule antagonists of the thyroid stimulating hormone receptor (TSHR) signaling pathway (AID 1259385; calls by dose curve; note: nearly all actives have a fitted effect of over 20% in size)
Sequence of Thyrotropin receptor (Homo sapiens) (P16473 whole entry, looked up): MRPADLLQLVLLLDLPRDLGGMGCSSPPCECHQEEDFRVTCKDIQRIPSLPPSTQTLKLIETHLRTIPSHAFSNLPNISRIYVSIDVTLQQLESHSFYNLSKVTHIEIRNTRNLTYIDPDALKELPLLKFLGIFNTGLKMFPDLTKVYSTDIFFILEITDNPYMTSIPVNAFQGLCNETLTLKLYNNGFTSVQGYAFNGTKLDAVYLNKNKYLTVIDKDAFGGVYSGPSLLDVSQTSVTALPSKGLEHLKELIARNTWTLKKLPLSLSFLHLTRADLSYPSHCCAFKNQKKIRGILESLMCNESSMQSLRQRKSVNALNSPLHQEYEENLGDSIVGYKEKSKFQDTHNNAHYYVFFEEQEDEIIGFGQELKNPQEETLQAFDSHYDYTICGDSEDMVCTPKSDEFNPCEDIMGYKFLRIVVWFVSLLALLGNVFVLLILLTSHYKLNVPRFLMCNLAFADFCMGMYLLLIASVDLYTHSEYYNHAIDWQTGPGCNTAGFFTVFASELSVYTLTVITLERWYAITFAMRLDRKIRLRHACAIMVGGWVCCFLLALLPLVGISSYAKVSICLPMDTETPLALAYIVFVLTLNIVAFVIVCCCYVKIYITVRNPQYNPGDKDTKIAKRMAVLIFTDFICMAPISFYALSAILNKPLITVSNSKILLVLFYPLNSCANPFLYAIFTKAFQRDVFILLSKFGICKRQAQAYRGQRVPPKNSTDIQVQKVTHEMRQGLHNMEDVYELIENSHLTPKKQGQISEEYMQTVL
Method in brief: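 TSHR-HEK293 cells were plated and held 18 h at 37C/5% CO2, then given compound plus Ro20-1724 and stimulated with TSH at 1.5 ng/mL final. After 30 min at room temperature, cAMP was detected with cAMP-d2/anti-cAMP-cryptate (1 h) by fluorescence.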

[2] = qHTS assay to identify small molecule agonists of the estrogen receptor alpha (ER-alpha) signaling pathway in the presence of an antagonist - cell viability counter screen (AID 1259386);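 note: cells exposed to compounds for 22 h at 37 °C before the viability read; nearly all actives have a fitted effect of over 30% in size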; note: potency is the fitted concentration of half-maximal effect
Method in brief: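 VM7Luc4E2, stripped-serum pre-culture 5 d; 24hr plating; +ICI-182,780 10.0nM final; cpds 15 conc, 22hr, 37C/5% CO2; CellTiter-Fluor added at 21hr, fluorescence 1hr later.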

[3] = target: Progesterone receptor (Homo sapiens) (UniProt P06401); assay: qHTS assay to identify small molecule agonists of the progesterone receptor (PR) signaling pathway (AID 1346784; calls by dose curve; note: nearly all actives have a fitted effect of over 30% in size; note: potency is the fitted concentration of half-maximal effect)
Sequence of Progesterone receptor (Homo sapiens) (P06401 whole entry, looked up): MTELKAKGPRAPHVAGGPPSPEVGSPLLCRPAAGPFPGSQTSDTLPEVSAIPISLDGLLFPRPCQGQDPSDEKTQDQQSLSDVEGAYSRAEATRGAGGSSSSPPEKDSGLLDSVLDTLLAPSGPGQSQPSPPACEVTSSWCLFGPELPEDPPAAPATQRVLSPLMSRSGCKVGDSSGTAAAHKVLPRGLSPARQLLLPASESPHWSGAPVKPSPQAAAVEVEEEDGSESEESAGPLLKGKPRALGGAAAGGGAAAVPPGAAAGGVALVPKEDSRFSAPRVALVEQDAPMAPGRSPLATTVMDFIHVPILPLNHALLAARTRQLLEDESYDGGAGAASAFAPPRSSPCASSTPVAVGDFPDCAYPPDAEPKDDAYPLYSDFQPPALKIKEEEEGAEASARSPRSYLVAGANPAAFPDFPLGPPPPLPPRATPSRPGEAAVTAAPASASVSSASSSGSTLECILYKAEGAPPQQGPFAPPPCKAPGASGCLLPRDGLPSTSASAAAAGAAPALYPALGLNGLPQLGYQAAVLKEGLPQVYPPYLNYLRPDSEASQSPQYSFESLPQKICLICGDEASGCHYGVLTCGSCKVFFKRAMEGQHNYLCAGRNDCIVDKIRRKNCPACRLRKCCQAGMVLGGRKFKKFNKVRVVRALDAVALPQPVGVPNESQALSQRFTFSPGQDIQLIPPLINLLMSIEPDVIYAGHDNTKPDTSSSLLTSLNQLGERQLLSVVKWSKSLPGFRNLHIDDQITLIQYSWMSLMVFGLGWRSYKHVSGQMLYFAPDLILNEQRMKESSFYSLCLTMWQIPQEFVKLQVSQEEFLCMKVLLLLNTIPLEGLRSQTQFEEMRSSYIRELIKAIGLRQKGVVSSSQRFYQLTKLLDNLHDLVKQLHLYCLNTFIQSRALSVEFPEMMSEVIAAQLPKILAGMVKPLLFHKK
Method in brief: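 Seed PR-UAS-bla HEK 293T cells (2% charcoal-stripped FBS), incubate 6 hr at 37C; add compounds in DMSO, 16 hr at 37C; add LiveBLAzer B/G substrate, 2 hr RT; read fluorescence intensity.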

[4] = target: Progesterone receptor (Homo sapiens) (UniProt P06401); assay: qHTS assay to identify small molecule antagonists of the progesterone receptor (PR) signaling pathway (AID 1346795; active = well fitted inhibition curve with a large enough effect in the signal ratio in the repeat runs, not every such curve was filed as active; the % refers to the signal ratio; note: potency is the fitted concentration of half-maximal effect)
Method in brief: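 Screening used a GripTite HEK293T line with PR-responsive UAS-beta-lactamase. Cells were challenged with compound in the presence of 1 nM R5020 final for 16 hr at 37C; B/G FRET substrate, 2 hr room temperature, fluorescence.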

[5] = qHTS assay to identify small molecule antagonists of the progesterone receptor (PR) signaling pathway - cell viability counter screen (AID 1346798); note: series mostly up to about 92 µM; nearly all actives have a fitted effect of over 50% in size
Method in brief: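 Measures cytotoxicity in parallel with the PR antagonist reporter read: HEK293T PR-UAS-bla cells get compound and R5020 for 16 hr, and remaining viable cells are quantified by CellTiter-Glo luminescence.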

[6] = qHTS assay to identify small molecule agonists of the progesterone receptor (PR) signaling pathway - cell viability counter screen (AID 1346799; calls by dose curve; note: nearly all actives have a fitted effect of over 45% in size)
Method in brief: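 Using the same plates as the PR reporter screen, HEK293T PR-UAS-bla cells received compounds for 16 hr at 37C and were then lysed with CellTiter-Glo; luminescence was read 30 min later at room temperature.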

[7] = qHTS assay to identify small molecule antagonists of the TGF-beta/Smad signaling pathway - cell viability counter screen (AID 1346824); note: nearly all actives have a fitted effect of over 50% in size
Method in brief: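 SBE-bla HEK 293T cells were plated overnight at 37 C, then given compounds in DMSO plus TGF-beta1 (added as 0.25 ng/mL solution) for 5 hr. After the bla read, CellTiter-Glo was added to the same wells and luminescence read after 30 min at room temperature.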

[8] = qHTS assay to identify small molecule agonists of the TGF-beta/Smad signaling pathway - cell viability counter screen (AID 1346829); note: top concentration of the series differs between compounds; nearly all actives have a fitted effect of over 45% in size
Method in brief: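 SBE-bla HEK 293T cells plated overnight, compound exposure 5 hr at 37 C. Viability read in the same wells by CellTiter-Glo luminescence after 30 min at room temperature, following the beta-lactamase read.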

[9] = qHTS assay to identify small molecule agonists of the TGF-beta/Smad signaling pathway (AID 1346859; active = well fitted activation curve with a large enough effect in the signal ratio in the repeat runs, not every such curve was filed as active; the % refers to the signal ratio; note: series mostly up to about 77 µM)
Method in brief: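 Beta-lactamase reporter activity downstream of Smad binding elements was measured in stably transfected HEK 293T cells; compounds were incubated for 5 hr, substrate for 2 hr at room temperature.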

[10] = target: Thyrotropin-releasing hormone receptor (Homo sapiens) (UniProt P34981); assay: qHTS assay to identify small molecule antagonists of the thyrotropin-releasing hormone receptor (TRHR) signaling pathway (AID 1346877; active = well fitted inhibition curve with a large enough effect in the repeat runs, not every such curve was filed as active; note: series mostly up to about 51 µM)
Sequence of Thyrotropin-releasing hormone receptor (Homo sapiens) (P34981 whole entry, looked up): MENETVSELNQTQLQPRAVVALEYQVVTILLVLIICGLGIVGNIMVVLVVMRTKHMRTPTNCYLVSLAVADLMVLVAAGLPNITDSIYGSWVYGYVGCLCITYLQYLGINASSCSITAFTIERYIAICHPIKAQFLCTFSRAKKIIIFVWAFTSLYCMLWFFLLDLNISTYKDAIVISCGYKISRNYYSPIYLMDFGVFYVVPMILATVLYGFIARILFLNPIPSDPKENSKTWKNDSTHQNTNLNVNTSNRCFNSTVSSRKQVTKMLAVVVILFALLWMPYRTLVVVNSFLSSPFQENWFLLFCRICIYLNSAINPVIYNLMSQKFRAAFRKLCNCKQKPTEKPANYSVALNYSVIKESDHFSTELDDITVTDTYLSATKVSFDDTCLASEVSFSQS
Method in brief: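 Intracellular calcium fluorescence, read kinetically every second over 3 min, reports TRH-evoked signalling in HEK293 cells carrying TRHR. Test compounds were added 5 min ahead of a 1 nM TRH challenge.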

Row | SMILES | outcome [1] | Potency [2] | Potency [3] | Potency [4] | Potency [5] | outcome [6] | Potency [7] | Potency [8] | outcome [9] | outcome [10]
1 | COP(=S)(OC)SCN1C(=O)c2ccccc2C1=O | inactive | inactive | inactive | inactive | inactive | inactive | inactive | inactive | inactive | 
2 | Nc1nc(N)nc(NC2CC2)n1 | inactive | inactive | inactive | inactive | inactive | inactive | inactive | inactive | inactive | 
3 | N#Cc1cccc(C#N)c1 | inactive | inactive | inactive | inactive | inactive | inactive | inactive | inactive | inactive | 
4 | CSc1nnc(C(C)(C)C)c(=O)n1N | inactive | inactive | inactive | inactive | inactive | inactive | inactive | inactive | inactive | 
5 | C/C=C/c1ccc2c(c1)OCO2 | inactive | inactive | inactive | inactive | inactive | inactive | inactive | inactive | inactive | 
6 | c1ccc2c(c1)CCCC2 | inactive | inactive | inactive | inactive | inactive | inactive | inactive | inactive | inactive | 
7 | CNC(=O)O/N=C(\SC)C(=O)N(C)C | inactive | inactive | inactive | inactive | inactive | inactive | inactive | inactive | inactive | 
8 | N#CN=C(N)N | inactive | inactive | inactive | inactive | inactive | inactive | inactive | inactive | inactive | 
9 | Cc1cc(O)ccc1Cl | inactive | inactive | inactive | inactive | inactive | inactive | inactive | inactive | inactive | 
10 | O=C(O)C1C(C(=O)O)C2(Cl)C(Cl)=C(Cl)C1(Cl)C2(Cl)Cl (centres undefined) | inactive | inactive | inactive | inactive | inactive | inactive | inactive | inactive | inactive | 
11 | CNCC(O)c1ccc(O)cc1 (centres undefined) | inactive | inactive | inactive | inactive | inactive | inactive | inactive | inactive | inactive | 
12 | Cc1ccc(N)cc1 | inactive | inactive | inactive | inactive | inactive | inactive | inactive | inactive | inactive | 
13 | COC(C)(C)CCCC(C)C/C=C/C(C)=C/C(=O)OC(C)C (centres undefined) | inactive | inactive | inactive | inactive | inactive | inactive | inactive | inactive | inactive | 
14 | O=[N+]([O-])c1ccc(Cl)cc1 | inactive | inactive | inactive | inactive | inactive | inactive | inactive | inactive | inactive | 
15 | Cc1cccc(N)c1C | inactive | inactive | 15.9 µM (active) and inactive | inactive | inactive | inactive | inactive | inactive | inactive | 
16 | Nc1cccc(Cl)c1 | inactive | inactive | inactive | inactive | inactive | inactive | inactive | inactive | inactive | 
17 | Sc1ccccc1 | inactive | inactive | inactive | inactive | inactive | inactive | inactive | inactive | inactive | 
18 | [N-]=[N+]=CC(=O)OC[C@H](N)C(=O)O | inactive | inactive | inactive | inactive | inactive | inactive | inactive | inactive | inactive | 
19 | Cl/C=C/Cl | inactive | inactive | inactive | inactive | inactive | inactive | inactive | inactive | inactive | 
20 | CC(C)(C)C(=O)CCl | inactive | inactive | inactive | inactive | inactive | inactive | inactive | inactive | inactive | 
21 | OCc1ccco1 | inactive | inactive | inactive | inactive | inactive | inactive | inactive | inactive | inactive | 
22 | O=P1(NCCCl)OCCCN1CCCl (centres undefined) | inactive | inactive | inactive | inactive | inactive | inactive | inactive | inactive | inactive | 
23 | Nc1ncc([N+](=O)[O-])s1 | inactive | 54.9 µM (active) and inactive | inactive | inactive | inactive | inactive | inactive | inactive | inactive | 

Row | SMILES | outcome [1] | Potency [2] | Potency [3] | Potency [4] | Potency [5] | outcome [6] | Potency [7] | Potency [8] | outcome [9] | outcome [10]
24 | CN(C)NC(=O)CCC(=O)O | inactive | inactive | inactive | inactive | inactive | inactive | inactive | inactive | inactive | 
25 | CN1C(=O)CCS(=O)(=O)C1c1ccc(Cl)cc1 (centres undefined) | inactive | inactive | inactive | inactive | inactive | inactive | inactive | inactive | inactive | 
26 | CC[N+](=O)[O-] | inactive | inactive | inactive | inactive | inactive | inactive | inactive | inactive | inactive | 
27 | NNc1ccccc1 | inactive | inactive | inactive | inactive | inactive | inactive | inactive | inactive | inactive | 
28 | FC(F)(F)c1ccc(Cl)cc1 | inactive | inactive | inactive | inactive | inactive | inactive | inactive | inactive | inactive | 
29 | O=C(O)c1cc(Oc2ccc(C(F)(F)F)cc2Cl)ccc1[N+](=O)[O-] | inactive | inactive | inactive | inactive | inactive | inactive | inactive | inactive | inactive | 
30 | Nc1cc(Cl)cc(Cl)c1 | inactive | inactive | inactive | inactive | inactive | inactive | inactive | inactive | inactive | 
31 | N#Cc1ccccn1 | inactive | inactive | inactive | inactive | inactive | inactive | inactive | inactive | inactive | inactive
32 | OCCCCO | inactive | inactive | inactive | inactive | inactive | inactive | inactive | inactive | inactive | inactive
33 | O=[N+]([O-])c1ccc(Cl)c(Cl)c1 | inactive | inactive | inactive | inactive | inactive | inactive | inactive | inactive | inactive | inactive
34 | CCOP(=S)(OCC)Oc1cc(C)nc(C(C)C)n1 | inactive | inactive | inactive | inactive | inactive | inactive | inactive | inactive | inactive | 
35 | CCOC(=O)CC(SP(=O)(OC)OC)C(=O)OCC (centres undefined) | inactive | inactive | inactive | inactive | inactive | inactive | inactive | inactive | inactive | 
36 | Cc1ccccc1N | inactive | inactive | inactive | inactive | inactive | inactive | inactive | inactive | inactive | 
37 | CNC(=O)Oc1cccc2ccccc12 | inactive | inactive | inactive | 27.1 µM (active) and 30.6 µM (active) | inactive | inactive | inactive | inactive | inactive | inactive
38 | O=C/C=C/c1ccccc1 | inactive | inactive | inactive | inactive | inactive | inactive | inactive | inactive | inactive | inactive
39 | Cc1ccc(O)c(C)c1 | inactive | inactive | inactive | inactive | inactive | inactive | inactive | inactive | inactive | inactive
40 | CC(=O)C1CCOC1=O (centres undefined) | inactive | inactive | inactive | inactive | inactive | inactive | inactive | inactive | inactive | 
41 | CCNc1nc(Cl)nc(NC(C)C)n1 | inactive | inactive | inactive | inactive | inactive | inactive | inactive | inactive | inactive | inactive
42 | ClCCOCCCl | inactive | inactive | inactive | inactive | inactive | inactive | inactive | inactive | inactive | 
43 | Cl[C@H]1OCCO[C@@H]1Cl | inactive | inactive | inactive | inactive | inactive | inactive | inactive | inactive | inactive | inactive
44 | O=C(O)CCCc1ccc(N(CCCl)CCCl)cc1 | inactive | inactive | inactive | inactive | inactive | inactive | inactive | inactive | inactive | 
45 | CC(=O)/C=C/c1ccccc1 | inactive | inactive | inactive | inactive | inactive | inactive | inactive | inactive | inactive | inactive
